From PubChem BioAssay (Tox21)
Where “and” joins values, the source holds several entries; their conditions need not be identical. Identical values can stand only once. Results filed as inconclusive are left out. A call without a number means that no potency is given here. A structure can be active in one record and inactive in another. Calls of active or inactive are those of the source. Unless noted, calls follow the shape of the dose curve; as a rule, active = well fitted cell-killing curve with a large enough effect in the repeat runs; inconclusive = weak or mixed curves; inactive = no such curve, though single readings can be large or run the other way.

Biological target: Peroxisome proliferator-activated receptor delta (Homo sapiens) (UniProt Q03181)
Assay: qHTS assay to identify small molecule agonists of the peroxisome proliferator-activated receptor delta (PPARd) signaling pathway (AID 743212; calls by dose curve;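 also: HEK293H cells with PPARd UAS beta-lactamase reporter GeneBLAzer system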)
Settings: HEK293H PPARd-UAS-bla, beta-lactamase FRET ratio, 17 h; series mostly up to 62.6 µM
Procedure, shortened: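 Steps: seed PPARd-bla HEK293H cells; incubate 5 h, 37 C, 5% CO2; add compounds in DMSO; incubate, 37 C; add LiveBLAzer B/G FRET substrate; hold 2 h at room temperature; measure fluorescence.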

Chain of Peroxisome proliferator-activated receptor delta (Homo sapiens) (Q03181 whole entry, looked up): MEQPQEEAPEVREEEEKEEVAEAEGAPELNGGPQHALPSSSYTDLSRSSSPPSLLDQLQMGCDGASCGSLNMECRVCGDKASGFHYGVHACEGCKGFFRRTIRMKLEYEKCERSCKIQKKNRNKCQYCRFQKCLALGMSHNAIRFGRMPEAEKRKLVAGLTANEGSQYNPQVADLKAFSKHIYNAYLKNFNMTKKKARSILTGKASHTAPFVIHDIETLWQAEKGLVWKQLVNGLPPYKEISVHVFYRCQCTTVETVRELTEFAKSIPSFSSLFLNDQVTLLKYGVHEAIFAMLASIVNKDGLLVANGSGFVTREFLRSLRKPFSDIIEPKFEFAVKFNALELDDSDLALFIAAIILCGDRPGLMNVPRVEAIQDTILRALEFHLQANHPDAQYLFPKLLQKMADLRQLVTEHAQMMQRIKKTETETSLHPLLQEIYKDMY

Compound	outcome
S=c1nc[nH]c2nc[nH]c12	inactive
CN(C)c1ccc(C(=N)c2ccc(N(C)C)cc2)cc1	inactive
O=C(O)c1cc(-c2ccccc2)nc2ccccc12	inactive
C=C(C)C(=O)OCCCCCC	inactive
CN(C)c1cccc(O)c1	inactive
COC(=O)Nc1nc2ccc(Sc3ccccc3)cc2[nH]1	inactive

Test system: not listed separately
Assay: qHTS assay to identify small molecule antagonists of the peroxisome proliferator-activated receptor delta (PPARd) signaling pathway - cell viability counter screen (AID 743213); also: nearly all actives have a fitted effect of over 50% in size; also: potency is read from the fitted curve at half-maximal effect
Settings: PPARd-bla HEK293H viability, CellTiter-Glo luminescence, 17 h; series mostly up to 62 µM
Procedure, shortened: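 PPARd-bla HEK293H cells were treated with compounds plus agonist L165041 (300 nM final) for 17 h at 37 C. Viability was then read in the same wells by CellTiter-Glo luminescence after 30 min at room temperature.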

Compound	Potency
CC1COc2ccccc2N1C(=O)C(Cl)Cl (stereo unspecified)	inactive
O=C1N=C(O)CN1/N=C/c1ccc(-c2ccc([N+](=O)[O-])cc2)o1	inactive
NCCc1ccc(O)c(O)c1	inactive
CC1(C)CC(N=C=O)CC(C)(CN=C=O)C1 (stereo unspecified)	inactive
COCC(C)O (stereo unspecified)	inactive
CC1(C)O[C@@H]2C[C@H]3[C@@H]4C[C@H](F)C5=CC(=O)CC[C@]5(C)[C@H]4[C@@H](O)C[C@]3(C)[C@]2(C(=O)CO)O1	inactive
Oc1c(Cl)cc(Cl)c(Cl)c1Cl	inactive
C=C1CC[C@H](O)CC1=C/C=C1\CCC[C@]2(C)[C@@H]([C@H](C)/C=C/[C@H](C)C(C)C)CC[C@@H]12	inactive
Oc1ccc2ccccc2c1N=Nc1ccccc1	inactive
COC(=O)c1ccc(C(=O)OC)cc1	inactive
NC(=O)NNc1ccccc1	inactive
CC1=C(/C=C/C(C)=C/C=C/C(C)=C/CO)C(C)(C)CCC1	inactive
CC1Cc2ccccc2N1NC(=O)c1ccc(Cl)c(S(N)(=O)=O)c1 (stereo unspecified)	inactive
CN(C)c1ccc(C(=N)c2ccc(N(C)C)cc2)cc1	inactive
CC1=C(CC(=O)O)c2cc(F)ccc2/C1=C\c1ccc(S(C)=O)cc1 (stereo unspecified)	inactive
OC[C@@H](O)[C@@H](O)[C@H](O)[C@@H](O)CO	inactive
Cc1cc(O)c2c(c1)C(=O)c1cc(O)cc(O)c1C2=O	inactive
CC#C[C@]1(O)CC[C@H]2[C@@H]3CCC4=CC(=O)CCC4=C3[C@@H](c3ccc(N(C)C)cc3)C[C@@]21C	inactive

Compound	Potency
Cc1cc(Cc2ccc(N)c(C)c2)ccc1N	inactive
Nc1c(S(=O)(=O)O)cc(Br)c2c1C(=O)c1ccccc1C2=O	inactive
C[C@@H](O)[C@H]1C(=O)N2C(C(=O)O)=C(S[C@@H]3CN[C@H](C(=O)N(C)C)C3)[C@H](C)[C@H]12	inactive
Oc1ccc2ccccc2c1	inactive and 3.89 µM (active)
OCC#CCO	inactive
C=C(C)C(=O)OCCCCCC	inactive
Cc1cc(NS(=O)(=O)c2ccc(N)cc2)no1	inactive
C/C=C(C)/C=C/C=C(C)C	inactive
CS(=O)(=O)Nc1ccc([N+](=O)[O-])cc1Oc1ccccc1	inactive
COC(=O)Nc1nc2ccc(Sc3ccccc3)cc2[nH]1	inactive
CCCCCCC(C)(C)S	inactive
CC(=O)CCc1ccccc1	inactive
CCCCCCCCCC(=O)O	inactive
CC(=O)Nc1ccc(C(=O)O)cc1	inactive
OC[C@@H](O)[C@H](O)[C@H](O)[C@@H](O)CO	inactive
CN(CCOc1ccc(CC2SC(=O)NC2=O)cc1)c1ccccn1 (stereo unspecified)	inactive
CC(C)NCC(O)COc1cccc2ccccc12 (stereo unspecified)	49.5 µM (active) and 21.9 µM (active)
